# Reference: PubChem BioAssay (NCATS)
# Results filed as inconclusive are left out. Values without a mark were called inactive. The source made the active and inactive calls. The call rests on the fitted dose curve; in most records, active means well fitted inhibition curve with a large enough effect; inconclusive means small, poorly fitted or top-dose-only effect; inactive means flat fitted curve, though single readings scatter.
# Assays:
# [1] = qHTS profiling for inhibitors of Plasmodium falciparum proliferation (AID 504749); further: nearly all actives have a fitted effect of over 60% in size;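 on activity, negative = inhibition: 0% = DMSO vehicle and full inhibition = artemisinin control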; conditions: P. falciparum in erythrocytes, SYBR Green DNA, 72 h
# Procedure, shortened: (§1)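 Readout was DNA-dye fluorescence from lysed cultures, ex 485/em 535 nm. Parasitized red cells had grown 72 h with compound; data scaled between 0.29 uM artemisinin and DMSO wells and corrected using vehicle-only plates.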
# 3D7 = experiment: as above; conditions: P. falciparum in erythrocytes, SYBR Green DNA, 72 h; series mostly up to 28.7 µM
# Procedure, shortened: as §1
# 7G8 = experiment: as above; conditions: P. falciparum in erythrocytes, SYBR Green DNA, 72 h; series mostly up to 28.7 µM
# Procedure, shortened: as §1
# [2] = at 28.7 µM (top of the series), parasite line A
# [3] = at 28.7 µM (top of the series), parasite line B
# [4] = at 12.8 µM (top of the series), parasite line A
# [5] = at 12.8 µM (top of the series), parasite line B
# Potency means the concentration at half of the fitted maximal effect.
Structure (SMILES),"activity, negative = inhibition [1, 2]","activity, negative = inhibition [1, 3]",Potency (3D7),Potency (7G8),Potency ([1]; parasite line A),Potency ([1]; parasite line B),"activity, negative = inhibition [1, 4]","activity, negative = inhibition [1, 5]"
CCCCCCCCCCCCCCCC(=O)OCC(COC(=O)CCCCCCCCCCCCCCC)OC(=O)CCCCCCCCCCCCCCC,-0.409%,9.45%,inactive,inactive,–,–,–,–
CCOC(=O)C1=CC2(CC)CCCN3CCc4c(n1c1ccccc41)C32 (stereo unspecified),–,–,8.91 µM (active),5.62 µM (active),11.2 µM (active),7.94 µM (active),–,–
CCCCCCCCCCCCCC[n+]1ccc(C)cc1,–,–,2.51 µM (active),1.12 µM (active),2.51 µM (active),5.62 µM (active),–,–
C[C@@H]1CCC2[C@@H](C)[C@@H](O)O[C@@H]3O[C@@]4(C)CC[C@@H]1[C@@]23OO4 (stereo partly specified),–,–,0.0035 µM (active),0.0008 µM (active),0.0014 µM (active),0.0018 µM (active),–,–
CN=C(NC#N)Nc1ccc(C2=NNC(=O)C[C@@H]2C)cc1,13.8%,8.03%,inactive,inactive,–,–,–,–
O=S(=O)(O)c1ccc2c(N=Nc3ccc(S(=O)(=O)O)c4ccccc34)c(O)c(S(=O)(=O)O)cc2c1,-19.8%,-30%,inactive,inactive,–,–,–,–
CC(C)(C)C(=O)OCOC(=O)[C@@H]1N2C(=O)[C@@H](N=CN3CCCCCC3)[C@H]2SC1(C)C,–,–,inactive,inactive,–,–,1.15%,5.1%
O=C(O)c1cc(=O)c2c3nc4ccccc4oc-3cc(=O)c2[nH]1,-19%,-11.6%,14.1 µM (active),1.26 µM (active),–,–,–,–
CC1=C(/C=C/C(C)=C/C=C/C(C)=C/C=C/C=C(C)/C=C/C=C(C)/C=C/C2=C(C)C(=O)CCC2(C)C)C(C)(C)CCC1=O,-4.18%,4.39%,inactive,inactive,–,–,–,–
Cc1cc(C(=O)NNCc2ccccc2)no1,–,–,inactive,inactive,–,–,2.34%,-1.58%
O=CCCCC=O,-0.127%,0.568%,inactive,10 µM (active),–,–,–,–
C=CCSSSCC=C,1.87%,3.6%,inactive,inactive,–,–,–,–
C#CCOc1ccc2c(C)cc(=O)oc2c1,3.33%,5.62%,inactive,inactive,–,–,–,–
CCCCCC(CC)COC(=O)CC(C(=O)OCC(CC)CCCC)S(=O)(=O)O (stereo unspecified),7.28%,3.54%,inactive,inactive,–,–,–,–
